# Results as given in PubChem BioAssay (NCI).
# Compounds without any hit were thinned out: in the full panel of roughly 79,000, 15% have a hit. Unmarked numbers belong to inactive results. The source made the active and inactive calls. No stated cut-off is given here; in the data, active means growth inhibition above about 70%; inactive means the rest.
# Legend:
# [1] = NCI Yeast Anticancer Drug Screen. Data for the rad50 strain (AID 155);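 further: 0% = growth of vehicle-only cultures of the same strain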; conditions: S. cerevisiae rad50 strain growth inhibition, stronger effect = higher value
# Procedure, shortened: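 Compounds were tested on a yeast strain with an engineered DNA damage repair alteration; the reported value is growth inhibition normalised to vehicle treatment.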
# [2] = NCI Yeast Anticancer Drug Screen. Data for the mec2-1 strain (AID 157); conditions: S. cerevisiae mec2-1 strain, stronger effect = higher value
# Procedure, shortened: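 Mutant yeast (mec2-1) grown with compound; growth inhibition relative to vehicle control reported.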
# [3] = NCI Yeast Anticancer Drug Screen. Data for the sgs1 mgt1 strain (AID 161);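 further: 0% = growth of cultures given vehicle only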; conditions: S. cerevisiae sgs1 mgt1 strain, stronger effect = higher value
# Procedure, shortened: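 Percent growth inhibition was derived by comparing compound-exposed mutant yeast with vehicle-exposed cultures. The strain carries alterations in DNA damage repair.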
# [4] = NCI Yeast Anticancer Drug Screen. Data for the cln2 rad14 strain (AID 165);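 further: 0% = growth equal to vehicle treated cultures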; conditions: S. cerevisiae cln2 rad14 strain, stronger effect = higher value
# Procedure, shortened: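 Readout is yeast growth inhibition versus vehicle-treated controls, using a strain with cln2 and rad14 alterations exposed to compound.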
# [5] = NCI Yeast Anticancer Drug Screen. Data for the bub3 strain (AID 167); conditions: S. cerevisiae bub3 mutant strain, stronger effect = higher value
# Procedure, shortened: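 Growth of a checkpoint-deficient yeast mutant is measured after compound exposure. Values represent inhibition relative to vehicle.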
# [6] = NCI Yeast Anticancer Drug Screen. Data for the mlh1 rad18 strain (AID 175); conditions: S. cerevisiae mlh1 rad18 strain growth inhibition, stronger effect = higher value
# Procedure, shortened: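 Genetically defined yeast (DNA repair-deficient) exposed to compounds; growth inhibition determined relative to vehicle.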
# [7] = at 5.0 µM (retest, dose inferred, filed as 0.5)
# [8] = at 50.0 µM (retest, dose inferred, filed as 5.0)
Structure (SMILES),"growth inhibition [1, 7]","growth inhibition [1, 8]",growth inhibition ([1]; at 50.0 µM),"growth inhibition [2, 7]","growth inhibition [2, 8]",growth inhibition ([2]; at 50.0 µM),"growth inhibition [3, 7]","growth inhibition [3, 8]",growth inhibition ([3]; at 50.0 µM),"growth inhibition [4, 7]","growth inhibition [4, 8]",growth inhibition ([4]; at 50.0 µM),"growth inhibition [5, 7]","growth inhibition [5, 8]",growth inhibition ([5]; at 50.0 µM),"growth inhibition [6, 7]","growth inhibition [6, 8]",growth inhibition ([6]; at 50.0 µM)
COC(=O)C1(Cc2ccc3c(c2)CCC3)Cc2ccc3c(c2C1O)CCC3 (configuration not stated),-2%,94% (active),94.6% (active),-1%,96% (active),94.3% (active),15%,97% (active),89.9% (active),-4%,94% (active),85% (active),-1%,95% (active),93.7% (active),4%,94% (active),85.3% (active)
Cc1c(C)c(O)c2c(c1O)C(=O)C=C(Cl)C2=O,99% (active),94% (active),88.3% (active),100% (active),96% (active),90.2% (active),100% (active),97% (active),88.3% (active),45%,96% (active),90.7% (active),99% (active),97% (active),87.7% (active),99% (active),96% (active),88.6% (active)
CC(=O)Nc1ccc(Nc2ccc(C(=C3C=CC(=[N+](C)CCC#N)C=C3)c3ccc(N(C)CCC#N)cc3)cc2)cc1,11%,64%,8.4%,13%,77% (active),47.7%,44%,83% (active),58.4%,41%,83% (active),55.5%,45%,77% (active),59.5%,15%,72% (active),45%
O=[N+]([O-])c1ccc(CCCl)c(CCl)c1,-150%,94% (active),97.4% (active),-48%,94% (active),98.8% (active),-51%,91% (active),91% (active),-50%,92% (active),96.4% (active),-55%,79% (active),90.3% (active),-111%,92% (active),89% (active)
CC(=O)Oc1c(C)cc([N+](=O)[O-])cc1[N+](=O)[O-],-11%,99% (active),99.7% (active),1%,99% (active),99.8% (active),11%,99% (active),99.8% (active),16%,99% (active),98.9% (active),9%,99% (active),99% (active),16%,99% (active),99.7% (active)
CC(C=O)Cc1ccccc1 (configuration not stated),2%,-6%,-8.9%,5%,-1%,-8.05%,3%,-4%,-3.35%,-2%,-8%,37%,-1%,-4%,10.3%,-4%,-8%,-1.45%
O=C1C(Br)CCC1(c1ccccc1)c1ccccc1 (configuration not stated),5%,91% (active),97% (active),6%,93% (active),97.2% (active),4%,97% (active),98% (active),4%,78% (active),78.8% (active),-10%,94% (active),95.7% (active),3%,96% (active),98.2% (active)
CS(=O)(=O)OCCN(CCOS(C)(=O)=O)c1ccc(C=Nc2ccc(-c3csc(-c4ccc(Cl)cc4)n3)cc2)cc1,37%,92% (active),92.5% (active),15%,94% (active),94.4% (active),36%,93% (active),92.3% (active),6%,91% (active),71.2% (active),1%,61%,69.4%,53%,95% (active),95.2% (active)
O=[N+]([O-])/C(C(Cl)=C(Cl)Cl)=C(/Cl)SCc1ccccc1,100% (active),99% (active),89.8% (active),100% (active),99% (active),93.4% (active),99% (active),99% (active),90.1% (active),99% (active),99% (active),91.5% (active),99% (active),99% (active),91.5% (active),99% (active),99% (active),86.2% (active)
